According to PubChem BioAssay AID1347426 (Functional Genomics Laboratory (NCATS/FGL), 2020):
Hit rate of the full screen: of about 31,000 sequences, about 1,400 (4.5%) were called active. The full list was thinned out, with actives kept by preference. Unmarked numbers belong to inactive results.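 The calls were made as follows: active = median seed-adjusted z-score above 1 or below -1; inactive = the rest.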

Assay: Novel Modifiers of Survival Motor Neuron (SMN) Protein: Gene Identification via Genome-wide siRNA Screen
Conditions: HEK293T SMN2-luciferase reporter, siRNA knockdown, 72 h; actives lie on both sides
From the text: Spinal muscular atrophy (SMA) is the most common neuromuscular autosomal recessive disorder and one of the leading genetic causes of infant death. SMA results from mutations inducing loss of function or deletion in the survival of motor neuron-1 gene (SMN1), leading to deficiency of the survival motor neuron (SMN) protein. Although a second nearly identical gene, SMN2, is retained in humans, its expression primarily produces an aberrantly spliced isoform that is largely unstable and quickly degraded. We performed a genome-wide RNAi screen using a cell-based reporter assay to identify genes and pathways that modulate SMN protein stability. The screen identified over 200 genes that led to the greatest increase or decrease in luciferase expression.
Using HEK293T cells stably expressing a luciferase reporter that combines the promoter and splicing based cassettes in tandem with the major portion of the native SMN2 cDNA with luciferase, we performed a genome-wide RNAi screen to identify modulators of SMN protein levels. Luciferase is expressed when full-length SMN protein is generated with luminescence signal proportional to SMN protein levels. Our luciferase-based reporter assay was used to screen Ambion Silencer Select Human Druggable Genome siRNA library (10418 genes, 3 unique siRNAs per gene) using lipid-based reverse transfection.
Briefly, 1 pmol of each siRNA was spotted to a well of a 384-well plate (Corning, Corning, NY) and 20 microL of serum-free DMEM containing […] of Lipofectamine RNAiMax (Life Technologies, Carlsbad, CA) was then added to each well. Transfected cells were maintained at 37 degrees C in 5% CO2 for 72 hours, 20 microL of ONE-Glo Reagent (Promega) was added to wells for luciferase quantification. Raw luminescence reads were normalized to Ambion(R) Silencer(R) Negative Control #2 siRNA, then log10 transformed. A robust statistical measure of median absolute deviation (MAD) to standardize siRNA activities from each screen. Common Seed Analysis was used to help prioritize clean hits as opposed to those appearing to arise from seed based off-target effects. Candidate modulators were defined as the genes having a MAD score greater than 1.0 or less than -1.0.

In order of falling median seed-adjusted z-score:
1. CGAGAAAGAAUUCCACUUUTT against HOXC5  0.507
2. AGCUCGUACUGUUCCAAUATT against MMP19  0.43
3. GACGGAAAGACUUACGUUATT against EIF2AK2  0.419
4. GAGACUCUGUGGACGUAAATT against ZNF101  0.336
5. AAGUGGGAGUUACAUUAAATT against DLGAP2  0.295
6. GACUAUAACUUCCCGAAAATT against SYT11  0.29
7. GGACAGACACGUCAGCAAATT against TMEM171  0.278
8. CUACCAGGCUUAAUAGGAATT against GFM2  0.26
9. GGUUUGGAAUGUUCGAGUUTT against SLC25A1  0.252
10. GGGUUACAGCUAAAAUUGUTT against OC90  0.216
11. GGGUCUUACUGAUUCCACATT against A4GNT  0.213
12. GAUAAUGGAAGGUGAAUUUTT against PMS2L3  0.175
13. GCAAUGUGGUCAAGACGGATT against INHBE  0.172
14. CCUUGUCACAGGUCAAUCATT against VWF  0.159
15. CAGGAUCUACGAUAAGGUATT against ACSL5  0.109
16. CUACCUUACUUUAACAUUATT against KCNS3  0.103
17. GGGUAUCACCUCACGCUUATT against ABCA12  0.0759
18. CAUCAUUACCAGAGCUACATT against RLN1  0.0637
19. CUCUGUGAAUGGUGCCGAATT against FAM57A  0.0434
20. GGAUAAUGAUCGCGAGGAATT against ALS2  0
21. AGAUAAGAAUCGCAUGACATT against ARHGAP9  0
22. CGAUUUAUCCGAUGCCCUUTT against CD99  0
23. GGUGAAUACUUCCGGUACATT against SULT2B1  0
24. ACAUGACCAUGGAAGCUGATT against HIPK4  0
25. GAAUCAACUUUGCCGUGUUTT against SHMT2  -0.0453
26. CCGCAGUUCUAGGUCCAAUTT against ABCC2  -0.0464
27. GAGCUUAGUGAUAAUAUAATT against ANP32E  -0.0648
28. CGUGUAUUCUUUCACUAAUTT against MFSD1  -0.0833
29. GUGACUAUGAGCUCAAAUATT against RAVER1  -0.0873
30. GGAAAUCUCGGAGAUCACATT against MLYCD  -0.154
31. GGUCACCACCAAAUACGUUTT against B4GALNT2  -0.174
32. AGUGACAGAGUACAAGAUATT against EIF3G  -0.198
33. GGUGCGGCCCUAUUACUUUTT against RPUSD2  -0.215
34. CAACCAAGGUCAGUCUUAUTT against TFCP2L1  -0.246
35. GGUUCACGGCUAAAGCAAUTT against DGCR8  -0.266
36. CAUCCUCAUUUGAAACCGUTT against CREBL1  -0.348
37. GGACUGUACAACACUCUGATT against TGFB3  -0.354
38. CAGUGAAGGUGAAAUUCGATT against UCHL5  -0.358
39. GACUGACAUUGAGAUUACATT against CCT3  -0.416
40. GCGAAAUUUUGGAUAUCAATT against KIF23  -0.449
41. GGGAUAUUUUCUACGCUUUTT against DNAH5  -0.45
42. GAAUGGUGUGGAUCUCCUATT against ARPC5  -0.479
43. CCAUCUCCAGUUGUAUUUUTT against CHKA  -0.558
44. GCAGAUGACUACAACUUUATT against E2F5  -0.628

For GGAUGUCAACUGUGCUUUUTT against MED24, the median seed-adjusted z-score was -2.3 (active).
With CGAGAGUUACUUACAAGAATT against RAN the median seed-adjusted z-score was -3.09 (active).
With GAACGUAGAAUGAAAGUAATT against PSMC1 the median seed-adjusted z-score was -2.23 (active).
With AGCUUCUACCGUGUCCUUATT against UCK2 the median seed-adjusted z-score was -1.51 (active).
For GGACACCUGUGAACCGCAUTT against ARID3A, the median seed-adjusted z-score was -1.11 (active).
In the case of GAUGGGACAUCGUUGCUCATT against OASL, the median seed-adjusted z-score is reported as 1.02 (active).
With GGGAAUGACUGGAAGACGATT against TTF1 the median seed-adjusted z-score was 1.76 (active).
With GGCACAAUUUCAACUCCAUTT against GPR35 the median seed-adjusted z-score was -1.46 (active).
In the case of GGAUCCGAGAGUCACCCAATT against LLGL1, the median seed-adjusted z-score is reported as -1.13 (active).
In the case of CAUUCGCAUUCAGUCCAUATT against FRAP1, the median seed-adjusted z-score is reported as -1.02 (active).
